Inconclusive results are not listed. Active and inactive are the calls of the source. Rule for the calls, unless noted: active = hit-call score of the fitted dose curve at least 0.9, where 1 is the maximum; inactive = score below 0.9.
How the values were obtained:
[1] = read-out: Interleukin-1 alpha (IL1a), IL1A (gene 3552); test: BSK_LPS_IL1a: BioMAP Diversity Plus: LPS Assay for Interleukin-1 alpha (IL1a) Biomarker Activity (AID 2283080); conditions: primary human HUVEC with PBMC; actives raise or lower the signal
Outline: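 Readout is IL-1a level by ELISA, 24 h post-dose, fitted as gain or loss relative to DMSO. System: LPS-activated human primary co-culture of vascular endothelium and peripheral blood mononuclear cells, with parallel SRB total-protein cytotoxicity.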

[2] = read-out: Monocyte Chemoattractant Protein-1 (MCP1), CCL2 (gene 6347); test: BSK_LPS_MCP1: BioMAP Diversity Plus: LPS Assay for Monocyte Chemoattractant Protein-1 (MCP1) Biomarker Activity (AID 2283081); conditions: primary human HUVEC with PBMC; actives raise or lower the signal
Outline: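 Secreted MCP-1 read by ELISA at 24 h post-dosing in an LPS-activated co-culture of endothelial cells with peripheral blood mononuclear cells. Fits run in both directions, DMSO as baseline; parallel SRB staining tracks overt cytotoxicity.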

[3] = BSK_LPS_PGE2: BioMAP Diversity Plus: LPS Assay for Prostaglandin E2 (PGE2) Biomarker Activity (AID 2283082); conditions: primary human HUVEC with PBMC; actives raise or lower the signal;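 for AC50: secreted prostaglandin E2 measured by ELISA in LPS-stimulated co-culture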
Outline: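 LPS-activated HUVEC/PBMC co-culture; cmpd dosed, 24 h; PGE2 by ELISA; bidirectional fit vs DMSO; SRB (0.1%, TCA-fixed, 560 nm) in parallel plates for overt cytotox.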

[4] = read-out: Macrophage colony-stimulating factor (MCSF), CSF1 (gene 1435); test: BSK_LPS_MCSF: BioMAP Diversity Plus: LPS Assay for Macrophage colony-stimulating factor (MCSF) Biomarker Activity (AID 2283083); conditions: primary human HUVEC with PBMC; actives raise or lower the signal
Outline: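 Bidirectional fitting against DMSO was applied to M-CSF levels read by ELISA at 24 h post-dose. The system pairs human umbilical vein endothelium with peripheral blood mononuclear cells; parallel SRB staining tracked cytotoxicity.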

[5] = read-out: Tissue Factor, F3 (gene 2152); test: BSK_LPS_TissueFactor: BioMAP Diversity Plus: LPS Assay for Tissue Factor Biomarker Activity (AID 2283084); conditions: primary human HUVEC with PBMC; actives raise or lower the signal
Outline: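 Compound was added to an endothelial cell/PBMC co-culture, and after 24 h tissue factor (CD142) was read by ELISA. Gain or loss of signal was fitted against a DMSO baseline, and parallel SRB staining (560 nm) tracked overt cytotoxicity.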

[6] = read-out: Tumor necrosis factor (Homo sapiens) (UniProt P01375); test: BSK_LPS_TNFa: BioMAP Diversity Plus: LPS Assay for Tumour Necrosis Factor alpha (TNFa) Biomarker Activity (AID 2283085); conditions: primary human HUVEC with PBMC; actives raise or lower the signal
Outline: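 Read-out is ELISA of TNFa in primary human endothelial cell–PBMC co-cultures at 24 h after compound. Activity in either direction was fitted against DMSO.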

[7] = read-out: Vascular cell adhesion molecule 1 (VCAM1), VCAM1 (gene 7412); test: BSK_LPS_VCAM1: BioMAP Diversity Plus: LPS Assay for Vascular cell adhesion molecule 1 (VCAM1) Biomarker Activity (AID 2283086); conditions: primary human HUVEC with PBMC; actives raise or lower the signal
Outline: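 HUVEC + PBMC co-culture, LPS system; compound 24 h; VCAM-1 by ELISA; bidirectional fit vs DMSO control; parallel SRB (0.1%, TCA-fixed, 560 nm) for cytotoxicity.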

[8] = read-out: CD38, CD38 (gene 952); test: BSK_SAg_CD38: BioMAP Diversity Plus: SAg Assay for CD38 Biomarker Activity (AID 2283087); conditions: primary human HUVEC with PBMC; actives raise or lower the signal
Outline: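 Human HUVEC plus PBMC co-culture stimulated with superantigen; CD38 measured by ELISA 24 h after chemical dosing. Fluorescence read-out, bidirectional fit against DMSO; cytotoxicity tracked in parallel by SRB and Alamar Blue.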

[9] = read-out: CD40, CD40 (gene 958); test: BSK_SAg_CD40: BioMAP Diversity Plus: SAg Assay for CD40 Biomarker Activity (AID 2283088); conditions: primary human HUVEC with PBMC; actives raise or lower the signal
Outline: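 CD40 is measured by fluorescence ELISA in an endothelial/PBMC primary human co-culture at 24 h post-dose. Fitting is bidirectional, DMSO baseline. Parallel SRB staining (560 nm) flags cytotoxicity.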

[10] = read-out: CD69, CD69 (gene 969); test: BSK_SAg_CD69: BioMAP Diversity Plus: SAg Assay for CD69 Biomarker Activity (AID 2283089); conditions: primary human HUVEC with PBMC; actives raise or lower the signal
Outline: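 Primary human vascular co-culture (umbilical vein endothelium with peripheral blood mononuclear cells) exposed to test chemical for 24 h. CD69 levels quantified by fluorescence ELISA; DMSO served as negative control for bidirectional fitting.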

[11] = read-out: Monocyte Chemoattractant Protein-1 (MCP1), CCL2 (gene 6347); test: BSK_SAg_MCP1: BioMAP Diversity Plus: SAg Assay for Monocyte Chemoattractant Protein-1 (MCP1) Biomarker Activity (AID 2283090); conditions: primary human HUVEC with PBMC; actives raise or lower the signal
Outline: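 MCP-1 levels in the endothelial–PBMC SAg co-culture were quantified by ELISA at 24 h post-dosing; both increases and decreases versus DMSO scored. Cytotoxicity monitored by SRB total protein in parallel cultures.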

[12] = read-out: E-selectin (Homo sapiens) (UniProt P16581); test: BSK_SAg_Eselectin: BioMAP Diversity Plus: SAg Assay for Eselectin Biomarker Activity (AID 2283091); conditions: primary human HUVEC with PBMC; actives raise or lower the signal
Outline: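 Cell-surface E-selectin is read by ELISA at 24 h in the SAg co-culture of HUVEC and PBMC. Curves are fitted in both directions relative to DMSO. Parallel SRB total-protein staining tracks overt toxicity.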

[13] = read-out: Monokine induced gamma interferon (MIG), CXCL9 (gene 4283); test: BSK_SAg_MIG: BioMAP Diversity Plus: SAg Assay for Monokine induced gamma interferon (MIG) Biomarker Activity (AID 2283092); conditions: primary human HUVEC with PBMC; actives raise or lower the signal
Outline: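 Endothelial cells and PBMC were co-cultured, exposed to test chemicals, and sampled 24 h later. MIG was measured by ELISA, and responses were fitted in both directions relative to DMSO.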

[14] = BSK_SAg_PBMCCytotoxicity: PBMC Cytotoxicity Assessment in the BioMAP Diversity Plus: SAg Assay (AID 2283093); conditions: primary human HUVEC with PBMC;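 note: PBMC viability measured as Alamar Blue reduction fluorescence at 546/580 nm; fitted both ways against DMSO so a hit may be loss or gain of signal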
Outline: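 Human umbilical vein endothelial cells co-cultured with PBMC; PBMC (75,000/well) pre-treated with compound 1 h, then activated with SEB and TSST-1 (20 ng/mL final each) for 90 h. Alamar Blue added 6 h, fluorescence 546/580 nm; bidirectional fit versus DMSO.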

[15] = read-out: Interleukin-8 (IL8), CXCL8 (gene 3576); test: BSK_SAg_IL8: BioMAP Diversity Plus: SAg Assay for Interleukin-8 (IL8) Biomarker Activity (AID 2283094); conditions: primary human HUVEC with PBMC; actives raise or lower the signal
Outline: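 ELISA read-out of IL-8 in a primary human vascular co-culture (umbilical vein endothelium plus PBMC), taken 24 h after compound addition. Values derive from bidirectional fits against DMSO negative controls.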

[16] = BSK_SAg_Proliferation: Cell Proliferation Assessment in the BioMAP Diversity Plus: SAg Assay (AID 2283095); conditions: primary human HUVEC with PBMC;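 note: relative cell number as total protein by SRB absorbance in sub-confluent culture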
Outline: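 Cells (endothelium plus PBMC, human primary) were dosed with chemical, cultured 96 h, fixed in 10% TCA and stained with 0.1% SRB. Absorbance at 560 nm gave relative protein, fitted bidirectionally relative to DMSO.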

[17] = BSK_SAg_SRB: Viability Assessment in the BioMAP Diversity Plus: SAg Assay (AID 2283096); conditions: primary human HUVEC with PBMC;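 note: cells read one day after compound addition; hits may be either gain or loss of signal compared with DMSO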
Outline: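 Endothelial/PBMC primary human co-culture; compound 24 h; fix 10% TCA, stain 0.1% SRB, A560; protein content as cytotoxicity proxy; bidirectional curve fit, DMSO = baseline.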

[18] = molecular target: human CYP2A6, CYP2A6 (gene 1548) (UniProt P11509); test: NVS_ADME_hCYP2A6: NovaScreen (NVS) CYP450-related Enzyme Activity (ADME) Assay for human CYP2A6 (AID 2283099; active = hit-call score of the fitted dose curve at least 0.9, where 1 is the maximum)
Chain of human CYP2A6, CYP2A6 (gene 1548) (P11509 whole entry, looked up): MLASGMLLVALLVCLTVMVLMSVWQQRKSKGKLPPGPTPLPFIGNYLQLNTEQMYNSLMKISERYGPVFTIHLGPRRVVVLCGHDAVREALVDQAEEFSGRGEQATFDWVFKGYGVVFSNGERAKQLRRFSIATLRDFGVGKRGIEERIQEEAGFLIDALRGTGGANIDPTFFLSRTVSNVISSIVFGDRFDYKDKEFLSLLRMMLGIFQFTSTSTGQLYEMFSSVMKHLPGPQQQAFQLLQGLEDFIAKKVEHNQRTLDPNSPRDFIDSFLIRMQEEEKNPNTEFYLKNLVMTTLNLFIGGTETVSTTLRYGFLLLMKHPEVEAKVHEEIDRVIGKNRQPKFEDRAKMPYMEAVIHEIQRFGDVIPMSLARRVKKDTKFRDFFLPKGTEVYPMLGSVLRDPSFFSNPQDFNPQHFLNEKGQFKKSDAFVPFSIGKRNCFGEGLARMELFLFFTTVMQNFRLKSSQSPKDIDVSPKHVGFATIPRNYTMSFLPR
Outline: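 Compounds screened at 10 uM (duplicate) and, if active, titrated to a 20 uM top concentration against insect-cell-expressed CYP2A6. Loss of fluorescent product signal after 0.5 h, relative to acetonitrile baseline, indicates inhibition.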

[19] = molecular target: human CYP19A1, CYP19A1 (gene 1588) (UniProt P11511); test: NVS_ADME_hCYP19A1: NovaScreen (NVS) CYP450-related Enzyme Activity (ADME) Assay for human CYP19A1 (AID 2283098; active = hit-call score of the fitted dose curve at least 0.9, where 1 is the maximum;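 note: potency for inhibitors seen as loss of fluorescent enzyme signal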)
Chain of human CYP19A1, CYP19A1 (gene 1588) (P11511 whole entry, looked up): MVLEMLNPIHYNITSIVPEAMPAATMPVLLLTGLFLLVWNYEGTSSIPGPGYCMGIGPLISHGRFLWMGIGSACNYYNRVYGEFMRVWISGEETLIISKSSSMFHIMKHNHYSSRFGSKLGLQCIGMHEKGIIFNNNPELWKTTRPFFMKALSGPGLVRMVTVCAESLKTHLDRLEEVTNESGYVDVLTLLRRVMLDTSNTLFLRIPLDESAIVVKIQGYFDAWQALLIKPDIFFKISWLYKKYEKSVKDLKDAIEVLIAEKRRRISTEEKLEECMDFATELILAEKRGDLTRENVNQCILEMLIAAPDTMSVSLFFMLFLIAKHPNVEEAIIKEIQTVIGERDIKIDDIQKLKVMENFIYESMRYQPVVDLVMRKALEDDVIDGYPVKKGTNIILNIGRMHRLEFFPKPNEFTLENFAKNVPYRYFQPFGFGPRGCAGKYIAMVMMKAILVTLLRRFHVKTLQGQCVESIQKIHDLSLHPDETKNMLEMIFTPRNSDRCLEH
Outline: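 Cell-free enzyme assay with recombinant protein and a specific fluorogenic substrate, read by fluorescence intensity 0.5 h after dosing. Primary screen ran in duplicate at 10 uM; actives were retested in concentration series. Loss of signal versus acetonitrile baseline.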

[20] = molecular target: human CYP1A1, CYP1A1 (gene 1543) (UniProt P04798); test: NVS_ADME_hCYP1A1: NovaScreen (NVS) CYP450-related Enzyme Activity (ADME) Assay for human CYP1A1 (AID 2283100; active = hit-call score of the fitted dose curve at least 0.9, where 1 is the maximum)
Chain of human CYP1A1, CYP1A1 (gene 1543) (P04798 whole entry, looked up): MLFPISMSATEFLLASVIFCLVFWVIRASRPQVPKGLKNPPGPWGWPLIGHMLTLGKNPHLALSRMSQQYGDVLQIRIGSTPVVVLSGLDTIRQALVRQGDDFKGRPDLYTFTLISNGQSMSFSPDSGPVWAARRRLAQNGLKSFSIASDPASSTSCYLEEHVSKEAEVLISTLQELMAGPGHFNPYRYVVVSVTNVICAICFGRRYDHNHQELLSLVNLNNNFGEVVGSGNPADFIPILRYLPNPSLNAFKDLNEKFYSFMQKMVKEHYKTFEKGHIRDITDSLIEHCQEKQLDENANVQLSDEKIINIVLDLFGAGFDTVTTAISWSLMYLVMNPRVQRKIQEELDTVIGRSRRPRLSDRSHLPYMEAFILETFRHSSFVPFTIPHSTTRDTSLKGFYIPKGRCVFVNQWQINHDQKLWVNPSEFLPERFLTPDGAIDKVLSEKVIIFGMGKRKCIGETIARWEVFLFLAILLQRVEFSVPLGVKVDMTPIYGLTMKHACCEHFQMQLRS
Outline: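 Chemicals were first tested in duplicate at 10 uM, and those passing a 30% inhibition threshold were rerun as concentration series topping at 20 uM. Fluorescence read-out of recombinant enzyme turnover after 1 h, relative to acetonitrile.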

Measured: AC50

Chain of E-selectin (Homo sapiens) (P16581 whole entry, looked up): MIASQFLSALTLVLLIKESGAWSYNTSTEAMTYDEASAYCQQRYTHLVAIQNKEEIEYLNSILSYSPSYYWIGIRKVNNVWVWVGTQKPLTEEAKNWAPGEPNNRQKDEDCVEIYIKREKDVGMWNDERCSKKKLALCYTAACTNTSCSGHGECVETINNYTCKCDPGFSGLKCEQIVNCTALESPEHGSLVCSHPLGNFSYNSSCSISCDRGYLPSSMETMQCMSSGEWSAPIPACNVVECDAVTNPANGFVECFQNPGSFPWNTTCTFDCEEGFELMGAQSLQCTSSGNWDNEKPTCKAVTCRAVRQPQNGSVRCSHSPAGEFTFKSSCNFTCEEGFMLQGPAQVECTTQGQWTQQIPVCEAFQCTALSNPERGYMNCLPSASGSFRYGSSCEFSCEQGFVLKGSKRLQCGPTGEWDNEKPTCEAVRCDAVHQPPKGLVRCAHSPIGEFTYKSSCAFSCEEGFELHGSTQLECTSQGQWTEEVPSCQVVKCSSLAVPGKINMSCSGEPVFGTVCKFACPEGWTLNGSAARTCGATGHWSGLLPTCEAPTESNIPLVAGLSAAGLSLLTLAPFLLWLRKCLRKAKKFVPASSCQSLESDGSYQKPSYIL
Chain of Tumor necrosis factor (Homo sapiens) (P01375 whole entry, looked up): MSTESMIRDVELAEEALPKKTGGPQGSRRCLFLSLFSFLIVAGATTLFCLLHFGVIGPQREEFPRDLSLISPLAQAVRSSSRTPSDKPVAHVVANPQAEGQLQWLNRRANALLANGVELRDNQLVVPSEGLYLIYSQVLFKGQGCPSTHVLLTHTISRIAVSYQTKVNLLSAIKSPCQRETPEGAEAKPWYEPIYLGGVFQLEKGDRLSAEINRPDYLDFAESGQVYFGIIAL

O=C(Nc1ccccc1)Nc1cnns1
active: [6] 18.4 µM | [18] 5.8 µM
not listed: [19] | [20]
inactive: all other assays above

COc1nn(CSP(=S)(OC)OC)c(=O)s1
active: [3] 12.6 µM | [19] 1.23 µM | [18] 6.42 µM | [20] 5.47 µM
inactive: all other assays above

From PubChem BioAssay (EPA / NIEHS)
